gsp antag – antagonists of gsp mutant (McCune-Albright syndrome); Potency, µM (doses to about 76.9 µM), for the others: top-dose activity change, negative = inhibition, usual class: inhibitors; 340,000 tested, 0.4% active; gsp-mutant cells, cAMP HTRF, 30 min; AID 624288; calls by dose curve; cell line not stated here;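 note: intracellular cAMP measured with PDE inhibitor Ro 20-1724 present during compound exposure; potency is the fitted concentration of half-maximal effect; % is set by controls: 0 for no effect and ±100 for the full control effect; nearly all actives have a fitted effect of over 65% in size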
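G418-selected cells were plated in DMEM/10% FBS for 16-24 h at 37C, then treated with compounds plus the PDE inhibitor […] (300 uM solution added) for 30 min at 37C. Intracellular cAMP was measured by HTRF after 30 min lysis at room temperature.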
gsp ag – agonists of gsp mutant (McCune-Albright syndrome); gsp mutant cells, cAMP HTRF, 30 min; Potency, µM (highest dose often 76.9 µM), without a hit: top-dose activation (cAMP increase), actives largely listed as activators; 340,000 tested, 0.13% active; active = well fitted activation curve with a large enough effect; inconclusive = small, poorly fitted or top-dose-only effect, or another doubt; inactive = no such curve, though single readings can be large or run the other way; cell line not stated here;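 note: phosphodiesterase inhibitor Ro 20-1724 added with compounds to block cAMP breakdown; potency is the fitted concentration of half-maximal effect; nearly all actives have a fitted effect of over 60% in size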
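Cells in DMEM/10% FBS with G418 were pretreated with compounds in DMSO plus […] (300 uM stock) for 30 min at 37C. cAMP was measured by HTRF (cAMP-d2 plus anti-cAMP antibody-K) after 30 min at room temperature.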
RXFP1 ag – activates the human relaxin receptor RXFP1. HEK293T-RXFP1 cAMP TR-FRET, 30 min; response scale: percent of porcine relaxin response, buffer zero. Potency, µM (top dose mostly 57.5 µM), inactives show top-dose activation, hits mostly activators. Q9HBX9. 370,000 tested, 0.3% active; active = well fitted activation curve with a large enough effect; inconclusive = small, poorly fitted or top-dose-only effect; note: potency is the fitted concentration of half-maximal effect; % is set by controls: 0 for no effect and ±100 for the full control effect; nearly all actives have a fitted effect of over 60% in size
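Agonist response is measured as cAMP accumulation in an RXFP1-transfected HEK293T line under PDE4 inhibition. Values are scaled between buffer-only and 29 nM porcine relaxin, and EC50s come from standard Hill equation fits.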
RXFP1 antag – RXFP1 (human) relaxin receptor antagonism; HEK293-RXFP1, relaxin-stimulated cAMP HTRF, 30 min; hits give low values; 350,000 tested, 0.59% active; Q9HBX9; AID 1259400; activity change, negative = inhibition, % at 57.5 µM;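 active = activity change of -60% or lower, but not beyond a set lower limit; inconclusive = change between -60% and -40%, or beyond the set limit; inactive = change above -40%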; note: % is set by controls: 0 for no effect and ±100 for the full control effect
TSHR antag – blocks TSH signaling through the human TSH receptor; 330,000 tested, 0.2% active; P16473; TSHR-expressing cells, TSH-stimulated cAMP HTRF, 2 h; hits give low values; AID 504810; activity change, negative = inhibition, % at 11.5 µM;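 active = activity change below a set negative limit, meaning inhibition stronger than a set level, cut at about -70% in these data; inconclusive = activity change between two set negative limits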; note: % is set by controls: 0 for no effect and ±100 for the full control effect
Target sequence (P16473 whole entry, looked up): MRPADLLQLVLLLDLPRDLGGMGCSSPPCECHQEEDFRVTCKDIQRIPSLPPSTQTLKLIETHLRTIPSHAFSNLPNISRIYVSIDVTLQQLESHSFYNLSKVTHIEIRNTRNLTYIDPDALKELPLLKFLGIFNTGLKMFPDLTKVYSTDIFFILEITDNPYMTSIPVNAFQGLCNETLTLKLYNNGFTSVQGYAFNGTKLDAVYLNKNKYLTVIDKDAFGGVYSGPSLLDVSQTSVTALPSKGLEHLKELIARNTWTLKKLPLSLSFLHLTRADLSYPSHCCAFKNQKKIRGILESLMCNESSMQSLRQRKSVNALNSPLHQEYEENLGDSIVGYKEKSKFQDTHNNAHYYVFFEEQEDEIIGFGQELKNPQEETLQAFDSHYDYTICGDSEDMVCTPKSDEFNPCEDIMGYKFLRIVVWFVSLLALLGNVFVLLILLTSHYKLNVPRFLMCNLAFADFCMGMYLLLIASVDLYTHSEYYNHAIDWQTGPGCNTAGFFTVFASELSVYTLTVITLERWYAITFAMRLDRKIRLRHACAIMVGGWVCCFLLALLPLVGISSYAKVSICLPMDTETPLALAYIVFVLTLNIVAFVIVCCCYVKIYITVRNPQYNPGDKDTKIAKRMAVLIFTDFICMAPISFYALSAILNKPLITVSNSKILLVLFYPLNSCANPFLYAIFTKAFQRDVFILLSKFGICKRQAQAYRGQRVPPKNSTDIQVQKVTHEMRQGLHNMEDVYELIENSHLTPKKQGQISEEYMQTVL
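Antagonism was scored as loss of TSH-driven cAMP in TSHR cells, stimulated with 4nM TSH (EC80) for 2 hours at 37 deg C and detected by homogeneous HTRF competition immunoassay.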
* hit, by the source's call; ? = inconclusive; · = no result given; ! = repeats disagree; [ ] = remark or other dose. The list is not random: actives were taken first. Their share in the collection is about 1%.

SMILES | gsp antag | gsp ag | RXFP1 ag | RXFP1 antag | TSHR antag
Cc1ccc(C)c(CNC(=O)c2ccc3c(c2)nc2n3CCCCC2)c1 | · | · | 7.3% | -22.1 | ·
COc1ccc(C)cc1NC(=O)c1ccc2c(SCC(=O)O)c3c(nc2c1)CCCC3 | -10.4% | -26.2% | 0.2% | 1.9 | -30.8
CCCc1ccc2oc(C(=O)NCCc3nc(C(=O)OCC)cs3)c(C)c2c1 | ? | 18.1%[15.4 µM] | 0.2% | -78.6* | -15.4
COCCCNC(=O)c1cc2c(=O)n3cccc(C)c3nc2n(C(C)C)c1=N | 0.7% | 22.4µM* | 14.7% | 4.5 | -4.9
CCn1c(=O)c2c(nc(C=Cc3ccc(OC)c(OC)c3)n2C)n(CC)c1=O | · | · | · | -10.5 | ·
O=C(NNC(=O)c1cccc(S(=O)(=O)N2CCN(c3ccccc3)CC2)c1)c1ccc(Cl)cc1 | -8.5% | 11.2µM* | -0.6% | · | -9.9
Cc1ccccc1-c1cc(C(=O)Nc2sc(C(=O)OC(C)C)c(C)c2C#N)c2ccccc2n1 | 11.2µM* | -28.3% | 0.8% | -64.7* | -49.5
Cc1csc(NC(=O)Cc2ccccc2Cl)n1 | -0.4% | ? | 4.1% | -13.8 | -2.1
O=C(NCC(c1ccco1)S(=O)(=O)c1cccs1)c1ccccc1F (stereo not given) | · | · | -0.1% | 0.6 | ·
CCc1cccc(NC(=O)CCCn2nc(C)c3c(C)n(-c4ccccc4)nc3c2=O)c1 | -12.9% | 13.2% | -0.3% | -65.6* | 2.9
Cc1c(C(=O)OCc2ccccc2)[nH]c2c1C(=O)CC(c1ccc(N(C)C)cc1)C2 (stereo not given) | · | · | 0.0% | 3.4 | ·
Cc1ccc(Cn2c(CN3CCN(c4cccc(Cl)c4)CC3)nc3c2c(=O)n(C)c(=O)n3C)cc1 | · | · | 3.6% | -15.4 | ·
C=CCc1cc(Cl)ccc1OCCNCCOC | 14.3% | 9.9%[15.4 µM] | 3.0% | -81.3* | 17.2
O=C1Cc2cc(CCN3CCN(c4nsc5ccccc45)CC3)c(Cl)cc2N1 | · | · | 4.1% | -107.3* | -20.5
CC(C)N(Cc1ccccc1)S(=O)(=O)c1ccc(N2CCCCS2(=O)=O)cc1 | · | · | 1.3% | -7.2 | ·
CC#C[C@]1(O)CC[C@H]2[C@@H]3CCC4=CC(=O)CCC4=C3[C@@H](c3ccc(N(C)C)cc3)C[C@@]21C | 35.5µM* | · | 2.5% | -36.4 | -16.7
CC(C)(C)c1nc(SCC(=O)c2ccccc2)c2ccccc2n1 | -17.1% | 4.5%[15.4 µM] | -0.9% | -66.8* | -22.6
Cc1nn(-c2ccc(Cl)cc2)c(=O)c2ccccc12 | -20.1% | -3.8% | 3.7% | 7.3 | -8.2
Cc1cc(Br)cc2c1N(Cc1ccccc1OC(C)C)C(=O)C2=O | · | · | -2.4% | -31.7 | ·
Cc1ccc2[nH]cc(C(c3ccccc3)c3ccc(C)s3)c2c1 (stereo not given) | · | · | 1.4% | ? | ·
CC(C)(C)c1ccc(C(=O)Nc2ccc(C(=O)OCc3cc(=O)n4ccsc4n3)cc2)cc1 | · | · | 2.3% | -13.6 | ·
CC(=O)c1c(C)[nH]c(C(=O)OCC(=O)Nc2cc(Cl)ccc2[N+](=O)[O-])c1C | 35.5µM* | ? | 0.1% | -12.5 | -76.6*
CCOC(=O)c1[nH]c2cc(OC)c(OC)cc2c1NC(=O)c1ccc2c(c1)OCO2 | 2.6% | 20.6% | 6.4% | -26.0 | -74.6*
Cc1cc(C)nc(SCc2cc(=O)c(OC(=O)c3ccc(Cl)c([N+](=O)[O-])c3)co2)n1 | 35.5µM* | -38.1% | 4.8% | -3.2 | 19.5
COc1ccc(CC(=O)NNS(=O)(=O)c2ccccc2[N+](=O)[O-])cc1OC | -11.4% | -4.9%[15.4 µM] | -4.9% | 8.7 | 0.0
SMILES | gsp antag | gsp ag | RXFP1 ag | RXFP1 antag | TSHR antag
COc1ccc(C(=O)CN2CCN(c3ncccn3)CC2)cc1 | 50.1µM* | 36.8% | 3.2% | -0.9 | 3.8
COc1ccccc1N1CCN(C(=O)c2cc3c(C)nc4ccccc4c3o2)CC1 | -27.4% | 7.5% | 1.1% | -62.3* | -12.8
Cc1ccc(NC(=O)c2ccc([N+](=O)[O-])o2)c(C)c1 | -0.5% | 5.9% | 0.8% | 7.1 | -8.9
Cc1ccc(C)c(CN2C(=O)c3ccccc3S(=O)c3ccc(C(=O)NCCc4ccc(Cl)cc4)cc32)c1 (stereo not given) | · | · | -1.6% | · | ·
CN1CCN(CC(=O)c2cc(C(C)(C)C)c(O)c(C(C)(C)C)c2)CC1 | 9.3% | 0.6%[15.4 µM] | -0.1% | -85.5* | -14.1
Cc1cc(C)cc(N2C(=O)CCSC23C(=O)N(Cc2ccccc2)c2ccccc23)c1 (stereo not given) | · | · | -3.6% | -10.0 | ·
O=C(CCCn1c(=S)[nH]c2cc3c(cc2c1=O)OCO3)N1CCN(c2ccc(Cl)cc2)CC1 | -9.2% | -30.5% | 2.2% | -115.8* | -5.7
COc1ccc(CCNS(=O)(=O)c2cc3c4c(c2)C(C)C(=O)N4CCC3)cc1OC (stereo not given) | -5.2% | -11.3% | -0.6% | -91.9* | -2.7
O=C(C#Cc1ccccc1)c1ccc([N+](=O)[O-])cc1 | 4.4% | 6.5%[15.4 µM] | -0.6% | -61.4* | -25.0
CC(C)CC1=NN2C(=N)/C(=C\c3coc4ccccc4c3=O)C(=O)N=C2S1 | ? | -41.4% | 0.4% | -11.6 | -8.8
O=C(O)CC/C(=C/c1cccc(NC(=O)c2ccccc2Cl)c1)c1nc2ccccc2s1 | ? | 11.1% | · | 8.1 | ·
Cc1ccc(OCC(=O)Nc2ccc3nc(Nc4cccc(Cl)c4)cc(C)c3c2)cc1 | · | · | 14.1µM* | -10.8 | ·
Cc1cn2c(=O)cc(COc3cccc(NC(=O)c4ccccc4Cl)c3)nc2s1 | · | · | -4.4% | · | ·
Cc1ccc(S(=O)(=O)c2ccc([N+](=O)[O-])o2)cc1 | -5.2% | -13.2% | · | -60.3* | ·
Cn1cccc1-c1cc(C(=O)N/N=C/c2cc(Br)ccc2O)[nH]n1 | ? | 30.4% | 28.1% | -61.5* | -8.2
Cc1cccc(Cn2cccc2CNS(=O)(=O)c2ccc(C)c(C)c2)c1 | · | · | 0.4% | · | ·
Cc1cc(C)n(-c2cc(C(C)(C)C)nc3c(-c4ccccc4)cnn23)n1 | -27.3% | 7.5%[15.4 µM] | -1.0% | -80.0* | -6.4
CCC(Oc1ccc(F)cc1)C(=O)Nc1nc2c(s1)CCCC2 (stereo not given) | · | · | 1.5% | -117.1* | ·
CCOc1ccccc1-n1c(=S)sc2c(=O)n(-c3ccc(F)cc3)c(SCC(=O)O)nc21 | -7.3% | 5.8% | 3.3% | -2.2 | -70.9*
COc1ccc(-c2nc3cc(C(C)C)ccc3o2)cc1NC(=O)c1ccc(C)c(Cl)c1 | · | · | -0.9% | -18.3 | ·
COc1ccc(N2CCN(C(=O)CSc3nc(-c4ccc(C(C)C)cc4)no3)CC2)cc1 | · | · | -1.1% | -6.7 | ·
O=C(CCCCCN1C(=O)c2cccc3cccc(c23)C1=O)NCCCO | -1.4% | 1.3%[15.4 µM] | 9.9% | 10.2 | -6.9
CN1CCN(c2ccccc2NC(=O)c2ccc(-c3ccccc3)cc2)CC1 | 50.1µM* | 12.4% | 0.4% | -15.4 | -0.4
Cc1ccc(C(=O)NCC(=O)OCCOc2ccccc2Cl)cc1 | -0.8% | -27.9%[15.4 µM] | 0.4% | -83.7* | -5.3
Cc1nn(S(=O)(=O)c2cccs2)c(C)c1Sc1ccccc1 | · | · | 3.0% | · | -2.6

Bioassay records deposited in PubChem BioAssay by National Center for Advancing Translational Sciences (NCATS).
